The nature of experiment [1]: E. coli DRC41 culture turbidity changes, primary screen, E. coli filamentation inducer project, strain DRC41, OD650, 48 h (AID 1152).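 Note: E. coli MC1000 strain DRC41 lacking acrAB efflux pump and sulA.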 As to conditions: E. coli DRC41 (acrAB sulA), higher = more signal, called active from +8 up or from −8 down.
Experiment [2] can be described thus: small-molecule binders of probe aLefty1, primary screen, biochemical, small-molecule microarray, 635/667 nm fluorescence (AID 1153).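 Note: score merges spot fluorescence with signal-to-noise ratio from the scanned slide images.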 The settings on record: higher = more signal.
Experiment [3] in a line: PSAC antagonists in infected red cells, primary screen, cell-based, P. falciparum Indochina, OD700, 1 h (AID 1154). The settings on record: P. falciparum Indochina infected RBC osmotic lysis, higher = more signal, called active from +8 up or from −8 down.
Experiment [4] can be described thus: PSAC antagonists in infected red cells, primary screen, cell-based, P. falciparum Indochina, OD700, 2 h (AID 1155).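 Note: lysis reports solute entry through the parasite surface anion channel PSAC; channel blockers reduce lysis of infected cells.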 The settings on record: P. falciparum Indochina infected erythrocytes, osmotic lysis OD700; higher = more signal, called active from +8 up or from −8 down.
Experiment [5] in a line: osmotic lysis modulators in infected erythrocytes, primary screen, PSAC antagonist project, cell-based, P. falciparum Indochina, OD700, 3 h (AID 1156). The settings on record: higher = more signal, called active from +8 up or from −8 down.
Experiment [6] can be described thus: PSAC antagonists in infected red cells, primary screen, cell-based, P. falciparum Indochina, OD700, 18 h (AID 1157). As to conditions: P. falciparum Indochina infected erythrocytes, osmotic lysis OD700, 18 h; higher = more signal, called active from +8 up or from −8 down.
Experiment [7] is described as follows: modulators of S6 phosphorylation in cells, primary screen, cell-based, A549, cytoblot, luminescence, serum-stimulated (AID 1158).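 Note: serum-stimulated A549 lung adenocarcinoma cells; signal is phosphorylated S6 detected by cytoblot immunostaining with HRP secondary.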 The settings on record: A549 phospho-S6 cytoblot, 5 h, higher = more signal.
Experiment [8] concerns the target NADPH oxidase 2 (Homo sapiens) (UniProt P04839). Briefly: NOX2-dependent H2O2 signal modulators, primary screen, NOX inhibitor project, cell-based, HEK293-NOX2, PMA-stimulated, Amplex Red fluorescence (AID 1159). Note: test concentration not given here. The settings on record: 45 min, higher = more signal, called active from +8 up or from −8 down.
The target of experiment [9] is NADPH oxidase 4 (Homo sapiens) (UniProt Q9NPH5). Briefly: NOX4-dependent H2O2 signal modulators, primary screen, NOX inhibitor project, cell-based, HEK293-NOX4, tetracycline-induced, Amplex Red fluorescence (AID 1160). The settings on record: 45 min, higher = more signal, called active from +8 up or from −8 down.
Sequence of NADPH oxidase 4 (Homo sapiens) (Q9NPH5 whole entry, looked up): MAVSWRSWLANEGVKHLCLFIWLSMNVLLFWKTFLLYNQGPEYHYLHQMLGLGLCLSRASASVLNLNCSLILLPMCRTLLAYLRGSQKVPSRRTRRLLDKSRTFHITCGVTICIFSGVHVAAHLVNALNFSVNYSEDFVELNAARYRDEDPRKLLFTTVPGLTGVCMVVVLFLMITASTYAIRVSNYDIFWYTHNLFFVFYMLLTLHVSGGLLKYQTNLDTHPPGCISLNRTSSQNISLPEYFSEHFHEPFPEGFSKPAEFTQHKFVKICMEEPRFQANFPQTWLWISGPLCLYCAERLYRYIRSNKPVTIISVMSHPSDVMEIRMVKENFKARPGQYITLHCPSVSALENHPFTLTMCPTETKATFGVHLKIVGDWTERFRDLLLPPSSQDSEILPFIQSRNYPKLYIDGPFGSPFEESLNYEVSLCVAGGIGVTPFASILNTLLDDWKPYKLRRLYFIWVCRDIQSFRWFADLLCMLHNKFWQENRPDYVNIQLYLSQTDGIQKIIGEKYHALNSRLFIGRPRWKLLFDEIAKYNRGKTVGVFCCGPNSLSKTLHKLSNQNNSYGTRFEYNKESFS
Experiment [10] deals with NADPH oxidase 5 (Homo sapiens) (UniProt Q96PH1). The experiment in a line: NOX5-dependent H2O2 signal modulators, primary screen, NOX inhibitor project, cell-based, HEK293-NOX5, Amplex Red fluorescence (AID 1161). The settings on record: HEK293-NOX5, ionomycin, 45 min, higher = more signal.
Sequence of NADPH oxidase 5 (Homo sapiens) (Q96PH1 whole entry, looked up): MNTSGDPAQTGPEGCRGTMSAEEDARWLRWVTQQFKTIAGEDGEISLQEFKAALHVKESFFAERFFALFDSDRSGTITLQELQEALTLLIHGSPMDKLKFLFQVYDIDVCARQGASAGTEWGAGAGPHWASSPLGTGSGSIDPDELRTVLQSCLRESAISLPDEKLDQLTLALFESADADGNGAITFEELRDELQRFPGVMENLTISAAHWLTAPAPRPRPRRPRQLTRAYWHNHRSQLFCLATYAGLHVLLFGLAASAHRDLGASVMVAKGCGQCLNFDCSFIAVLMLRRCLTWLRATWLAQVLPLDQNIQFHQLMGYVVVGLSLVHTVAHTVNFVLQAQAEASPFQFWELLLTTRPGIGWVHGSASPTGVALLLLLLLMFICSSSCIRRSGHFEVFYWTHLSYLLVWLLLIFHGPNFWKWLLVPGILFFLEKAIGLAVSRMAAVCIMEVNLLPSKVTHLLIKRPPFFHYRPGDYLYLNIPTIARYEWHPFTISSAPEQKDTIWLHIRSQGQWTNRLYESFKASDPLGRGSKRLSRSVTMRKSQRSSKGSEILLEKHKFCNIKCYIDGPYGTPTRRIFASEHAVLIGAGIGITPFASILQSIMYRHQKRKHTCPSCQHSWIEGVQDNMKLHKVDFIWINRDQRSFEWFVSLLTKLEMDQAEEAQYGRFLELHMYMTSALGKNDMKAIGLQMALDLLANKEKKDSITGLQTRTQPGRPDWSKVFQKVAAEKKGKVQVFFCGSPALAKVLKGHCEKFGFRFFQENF
Experiment [11] in a line: A549 cell viability effects, profiling panel, calcein-AM fluorescence, 48 h, basal (AID 1162). Note: test concentration not given here. As to conditions: higher = more signal.
Experiment [12] is described as follows: adipocyte viability effects, profiling panel, cell-based, 3T3-L1 adipocytes, calcein-AM fluorescence, 48 h, basal (AID 1163). Note: test concentration not given here. The settings on record: 3T3-L1 adipocytes viability, higher = more signal.
Experiment [13] is described as follows: HepG2 cell viability effects, profiling panel, calcein-AM fluorescence, 48 h, basal (AID 1164). Note: test concentration not given here. As to conditions: higher = more signal.
A short description of experiment [14]: MM1S cell viability effects, profiling panel, calcein-AM fluorescence, 48 h, basal (AID 1165).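 Note: viability of MM1S multiple myeloma cells under basal unstimulated conditions; test concentration not given here.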 As to conditions: higher = more signal.
A short description of experiment [15]: basal RPMI8226 viability, no added stimulus, profiling panel, cell-based, calcein-AM fluorescence, 48 h, PK04 Diversity Set (AID 1166).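 Note: cells grown under basal conditions without added stimulus; test concentration not given here.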 As to conditions: RPMI8226 myeloma viability, higher = more signal.
Experiment [16] can be described thus: basal HepG2 mitochondrial membrane potential changes, profiling panel, cell-based, JC-1 fluorescence, 24 h, 100 nL compound (AID 1167). Note: test concentration not given here. As to conditions: higher = more signal.
Experiment [17] can be described thus: basal 3T3-L1 adipocyte mitochondrial potential changes, profiling panel, cell-based, JC-1 fluorescence, 3T3-L1 adipocytes, 24 h, 100 nL compound (AID 1168). Note: test concentration not given here. As to conditions: JC-1 mitochondrial fluorescence, higher = more signal, called active from +8 up or from −8 down.
Experiment [18] is described as follows: basal RPMI8226 mitochondrial membrane potential changes, profiling panel, cell-based, JC-1 fluorescence, 24 h, 100 nL compound (AID 1169). Note: test concentration not given here. The settings on record: RPMI8226 myeloma, JC-1 mitochondrial potential fluorescence, higher = more signal.
Experiment [19] in a line: basal MM1S mitochondrial membrane potential changes, profiling panel, cell-based, JC-1 fluorescence, 24 h, 100 nL compound (AID 1170). Note: test concentration not given here. The settings on record: higher = more signal.
Experiment [20] in a line: A549 lung cancer cell viability effects, profiling panel, resazurin fluorescence, 24 h, PK04 Diversity Set (AID 1171). Note: test concentration not given here. As to conditions: higher = more signal, called active from +8 up or from −8 down.

Each structure is given as a SMILES string. The source made the active and inactive calls.

Sequence of NADPH oxidase 2 (Homo sapiens) (P04839 whole entry, looked up): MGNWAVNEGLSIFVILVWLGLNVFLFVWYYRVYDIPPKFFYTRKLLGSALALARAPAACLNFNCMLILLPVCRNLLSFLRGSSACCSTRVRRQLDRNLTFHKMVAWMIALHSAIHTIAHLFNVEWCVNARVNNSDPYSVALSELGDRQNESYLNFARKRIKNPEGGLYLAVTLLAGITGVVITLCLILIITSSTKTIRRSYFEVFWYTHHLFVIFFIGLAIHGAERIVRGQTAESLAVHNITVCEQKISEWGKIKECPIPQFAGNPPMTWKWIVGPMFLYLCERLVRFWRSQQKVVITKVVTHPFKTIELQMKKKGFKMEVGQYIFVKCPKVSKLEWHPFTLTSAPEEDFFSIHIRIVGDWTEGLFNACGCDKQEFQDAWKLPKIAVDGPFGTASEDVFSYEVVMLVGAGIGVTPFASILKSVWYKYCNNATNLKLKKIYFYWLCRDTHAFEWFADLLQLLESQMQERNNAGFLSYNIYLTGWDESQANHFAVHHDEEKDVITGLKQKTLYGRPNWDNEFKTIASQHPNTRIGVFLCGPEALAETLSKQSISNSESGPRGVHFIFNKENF

As for `CO[C@H]1O[C@H](CO)[C@@H](OC(=O)Nc2ccc3c(c2)OCO3)[C@H](OC(=O)Nc2ccc3c(c2)OCO3)[C@H]1OC(=O)Nc1ccc2c(c1)OCO2`, the z-score in experiment [1] is 0.164 (inactive); in experiment [3] it was 6.86 (inactive); in experiment [4] it was 1.04 (inactive); in experiment [5], 0.608 (inactive); in experiment [6], 0.519 (inactive); in experiment [7], -0.489. The z-score in experiment [8] is -1.44 (inactive); in experiment [9], -0.847 (inactive); in experiment [10], -1.69; in experiment [11], -0.689; in experiment [12], -0.121; in experiment [13] it was -1.09. Moreover, the z-score is -1.57 in experiment [14]; -0.566 in experiment [15]; 0.328 in experiment [16]; 0.374 (inactive) in experiment [17]; 0.0119 in experiment [18]; 0.961 in experiment [19]. Moreover, the z-score in [20] was 0.38 (inactive). In experiment [2], this molecule showed a composite z-score of 0.457.
In the case of `C=CCC(OC(C)=O)[C@@H]1[C@@H](N(Cc2cc3ccccc3o2)C(=O)c2cccc3ccccc23)c2cc(OCCCO)ccc2N1C(=O)Cc1ccc2ccccc2c1` (stereo not given in full), the z-score in experiment [1] was -0.288 (inactive); in experiment [3] it was 2.06 (inactive); in experiment [4] it was 0.231 (inactive); in experiment [5], -0.336 (inactive); in [6] it was 0.332 (inactive); in experiment [7] it was 0.778. Besides, the z-score in experiment [8] is 0.39 (inactive); in [9] it was -1.46 (inactive); in experiment [10] it was -2.19; in experiment [11], 0.206; in [12] it was 0.753; in experiment [13], 0.381. The z-score was 0.791 in experiment [14]; -1.08 in experiment [15]; 2.07 in experiment [16]; -0.858 (inactive) in [17]; 0.313 in experiment [18]; -0.963 in experiment [19]. Moreover, in experiment [20], the z-score is -1.05 (inactive). The molecule further came in with a composite z-score in experiment [2] of -0.0547.
For `O=C1O[C@@H](c2ccccc2)[C@@H](c2ccccc2)N2[C@@H](c3ccc(O)cc3)[C@]3(C(=O)Nc4ccc(C#CCCO)cc43)[C@@H](C(=O)N3CCCCCCC3)[C@H]12`, the z-score in experiment [1] was -0.681 (inactive); in experiment [3], 1.27 (inactive); in experiment [4], 0.654 (inactive); in [5], -0.69 (inactive); in experiment [6], 0.541 (inactive); in experiment [7], -0.364. Besides, the z-score was 1.15 (inactive) in experiment [8]; 0.277 (inactive) in [9]; 1.47 in experiment [10]; 0.498 in experiment [11]; 0.93 in [12]; -0.284 in experiment [13]. Also, the z-score was 0.59 in experiment [14]; -1.24 in [15]; -1.06 in experiment [16]; -0.585 (inactive) in [17]; -0.185 in [18]; 0.129 in [19]. Further, the z-score in experiment [20] is 0.254 (inactive). This molecule also gave a composite z-score in experiment [2] of 2.4.
As for `C=CC[C@@]1(C(=O)OC)N=C(c2ccc(OCCCO)cc2)O[C@@H]1c1ccccc1CN=[N+]=[N-]`, the z-score in experiment [1] was 1.24 (inactive); in experiment [3], 26.9 (active); in experiment [4] it was 18.7 (active); in [5] it was -0.26 (inactive); in [6] it was 3.48 (inactive); in [7], 1.79. In addition, the z-score in experiment [8] is -4.05 (inactive); in experiment [9] it was 0.419 (inactive); in [10] it was -3.1; in experiment [11], -0.817; in experiment [12], 0.358; in [13] it was -1.13. Further, the z-score was -2.7 in experiment [14]; -3.17 in experiment [15]; 0.195 in experiment [16]; 1.31 (inactive) in experiment [17]; -0.969 in [18]; -0.949 in experiment [19]. Besides, the z-score in [20] is -1.19 (inactive). Also, the composite z-score in experiment [2] is 0.0674.
